# Experimental data published in PubChem BioAssay.
# Calls of active or inactive are those of the source. Unless noted, no rule for the calls is given here.
# Tests used:
# [1] = compound effects on lung adenocarcinoma cell viability – A549, calcein-AM fluorescence, 48 h, basal, profiling panel (AID 1162); details: higher = more signal; also: test concentration not given here
# [2] = compound effects on differentiated 3T3-L1 adipocyte viability – cell-based, 3T3-L1 adipocytes, calcein-AM fluorescence, 48 h, basal, profiling panel (AID 1163); details: 3T3-L1 adipocytes viability, higher = more signal; also: test concentration not given here
# [3] = compound effects on hepatocellular carcinoma cell viability – HepG2, calcein-AM fluorescence, 48 h, basal, profiling panel (AID 1164); details: higher = more signal; also: test concentration not given here
# [4] = compound effects on multiple myeloma cell viability – MM1S, calcein-AM fluorescence, 48 h, basal, profiling panel (AID 1165); details: higher = more signal;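 also: viability of MM1S multiple myeloma cells under basal unstimulated conditions; test concentration not given here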
# [5] = calcein-AM signal in unstimulated myeloma cells – cell-based, calcein-AM fluorescence, 48 h, PK04 Diversity Set, profiling panel (AID 1166); details: RPMI8226 myeloma viability, higher = more signal;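 also: cells grown under basal conditions without added stimulus; test concentration not given here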
# [6] = JC-1 mitochondrial signal, unstimulated HepG2 cells – cell-based, JC-1 fluorescence, 24 h, 100 nL compound, profiling panel (AID 1167); details: HepG2 mitochondrial potential, higher = more signal; also: test concentration not given here
# [7] = JC-1 mitochondrial signal, unstimulated adipocytes – cell-based, JC-1 fluorescence, 3T3-L1 adipocytes, 24 h, 100 nL compound, profiling panel (AID 1168); details: JC-1 mitochondrial fluorescence, higher = more signal, called active from +8 up or from −8 down; also: test concentration not given here
# [8] = JC-1 mitochondrial signal, unstimulated myeloma cells – cell-based, JC-1 fluorescence, RPMI8226, 24 h, 100 nL compound, profiling panel (AID 1169); details: JC-1 mitochondrial potential fluorescence, higher = more signal; also: test concentration not given here
# [9] = JC-1 mitochondrial signal, unstimulated MM1S myeloma – cell-based, JC-1 fluorescence, 24 h, 100 nL compound, profiling panel (AID 1170); details: MM1S mitochondrial potential, higher = more signal; also: test concentration not given here
# [10] = resazurin metabolic signal in A549 cells – cell-based, resazurin fluorescence, 24 h, PK04 Diversity Set, profiling panel (AID 1171); details: A549 viability, higher = more signal, called active from +8 up or from −8 down; also: test concentration not given here
# [11] = resazurin metabolic signal in HepG2 cells – cell-based, resazurin fluorescence, 24 h, PK04 Diversity Set, profiling panel (AID 1172); details: HepG2 viability, higher = more signal; also: test concentration not given here
# [12] = budding yeast growth changes without added modifier – OD600, strain BY4716, 24 h, basal condition, primary screen (AID 1173); details: S. cerevisiae BY4716 growth, OD600, 24 h; higher = more signal, called active from +8 up or from −8 down
# [13] = viability profiling in MM1S myeloma cells – cell-based, resazurin fluorescence, basal, 24 h, PK04 Diversity Set, profiling panel (AID 1174); details: higher = more signal, called active from +8 up or from −8 down; also: test concentration not given here
# [14] = biological target: Dihydroorotate dehydrogenase (quinone), mitochondrial (Plasmodium falciparum (isolate 3D7)) (UniProt Q08210); assay: inhibition of P. falciparum DHODH – biochemical, C-terminal His tag, absorbance 600 nm, primary screen (AID 1175); details: PfDHODH enzyme, DCIP absorbance 600 nm; higher = more signal, called active from +8 up or from −8 down;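 also: recombinant parasite enzyme with a five histidine tag at its C terminus; test concentration not given here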
# [15] = inhibition of PAO1 biofilm formation – strain PAO1, LB-PBS medium, absorbance 600 nm, primary screen (AID 1176); also: test concentration not given here; details: P. aeruginosa PAO1 growth/biofilm, A600, 12 h; higher = more signal
# [16] = growth modulation of vineyard yeast isolate – strain RM11-1a, OD600, basal, 24 h, primary screen (AID 1177);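 also: cultures grown under basal conditions with no added stressor; test concentration not given here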; details: S. cerevisiae RM11-1a growth, OD600, 24 h; higher = more signal, called active from +8 up or from −8 down
# [17] = growth of efflux-deficient E. coli DRC39 – strain DRC39, OD650, 24 h, E. coli filamentation inducers, primary screen (AID 1178);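 also: growth measured as culture turbidity by optical density at 650 nm; test concentration not given here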; details: E. coli DRC39 acrAB, higher = more signal, called active from +8 up or from −8 down
# [18] = growth of efflux-deficient E. coli DRC39 – strain DRC39, OD650, 48 h, E. coli filamentation inducers, primary screen (AID 1179);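 also: screen aims at cell division blockers that make cells filament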; details: E. coli DRC39 delta-acrAB growth, higher = more signal, called active from +8 up or from −8 down
# [19] = viability profiling in RPMI8226 myeloma cells – cell-based, resazurin fluorescence, basal, 24 h, PK04 Diversity Set, profiling panel (AID 1180); details: higher = more signal;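 also: RPMI8826 multiple myeloma cell line at 5000 cells per well; test concentration not given here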
# [20] = biological target: E3 ubiquitin-protein ligase XIAP (Homo sapiens) (UniProt P98170); assay: small molecules binding XIAP protein – biophysical, small-molecule microarray, fluorescence 635 nm, primary screen (AID 1181); details: higher = more signal;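 also: score merges 667 nm emission and signal to noise over triplicate slides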
# Sequence of E3 ubiquitin-protein ligase XIAP (Homo sapiens) (P98170 whole entry, looked up): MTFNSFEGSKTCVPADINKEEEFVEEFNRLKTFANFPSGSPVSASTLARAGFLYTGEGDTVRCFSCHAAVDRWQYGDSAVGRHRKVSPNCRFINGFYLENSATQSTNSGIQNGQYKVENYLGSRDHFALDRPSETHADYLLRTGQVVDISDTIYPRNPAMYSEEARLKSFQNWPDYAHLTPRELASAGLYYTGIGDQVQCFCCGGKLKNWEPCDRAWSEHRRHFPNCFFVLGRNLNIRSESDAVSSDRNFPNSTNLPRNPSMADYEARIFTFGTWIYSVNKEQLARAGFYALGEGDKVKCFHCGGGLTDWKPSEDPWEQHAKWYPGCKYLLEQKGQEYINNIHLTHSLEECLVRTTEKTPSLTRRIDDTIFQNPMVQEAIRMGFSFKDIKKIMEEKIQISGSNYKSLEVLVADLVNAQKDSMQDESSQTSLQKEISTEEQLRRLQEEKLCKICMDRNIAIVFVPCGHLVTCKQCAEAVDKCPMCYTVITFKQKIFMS
# Sequence of Dihydroorotate dehydrogenase (quinone), mitochondrial (Plasmodium falciparum (isolate 3D7)) (Q08210 whole entry, looked up): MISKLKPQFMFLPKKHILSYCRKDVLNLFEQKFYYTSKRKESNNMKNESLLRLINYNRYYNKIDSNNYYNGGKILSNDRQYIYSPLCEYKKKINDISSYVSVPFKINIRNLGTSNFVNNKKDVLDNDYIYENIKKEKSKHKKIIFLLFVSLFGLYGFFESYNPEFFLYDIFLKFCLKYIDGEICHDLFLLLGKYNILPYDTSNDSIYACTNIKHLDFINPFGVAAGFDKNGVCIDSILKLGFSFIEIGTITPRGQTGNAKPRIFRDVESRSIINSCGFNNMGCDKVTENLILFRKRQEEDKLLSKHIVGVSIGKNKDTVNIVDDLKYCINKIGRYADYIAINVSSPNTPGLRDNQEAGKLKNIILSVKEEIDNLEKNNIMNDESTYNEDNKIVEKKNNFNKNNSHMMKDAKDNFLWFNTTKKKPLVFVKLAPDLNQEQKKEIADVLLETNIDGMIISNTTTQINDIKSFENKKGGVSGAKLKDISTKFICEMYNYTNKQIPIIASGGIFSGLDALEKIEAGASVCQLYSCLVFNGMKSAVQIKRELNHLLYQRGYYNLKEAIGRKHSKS
SMILES,z-score [1],z-score [2],z-score [3],z-score [4],z-score [5],z-score [6],z-score [7],z-score [8],z-score [9],z-score [10],z-score [11],z-score [12],z-score [13],composite z-score [14],z-score [15],z-score [16],z-score [17],z-score [18],z-score [19],composite z-score [20]
Cc1ccc(N2C(=O)c3ccccc3[C@@H](C(=O)NCCCN(C)C)[C@@H]2c2ccc(CO)cc2)nc1,-0.249,0.297,0.0355,0.817,-0.71,-0.685,0.208 (inactive),-0.0886,-0.241,-0.0494 (inactive),0.258,-0.957 (inactive),-0.252 (inactive),-0.746 (inactive),-0.397 (inactive),-0.64 (inactive),-0.152 (inactive),0.327 (inactive),0.262,-0.102
Cc1ccc(S[C@]2(C(=O)NCC(F)(F)F)CC(=O)N(Cc3cc(C(F)(F)F)cc(C(F)(F)F)c3)[C@@H]2c2ccc(CO)cc2I)cc1,-0.369,-0.37,-0.548,-2.27,-2.64,-0.812,-0.792 (inactive),-0.366,-0.852,1.19 (inactive),1.02,-3.16 (inactive),-1.99 (inactive),-0.845 (inactive),-0.522 (inactive),-0.974 (inactive),-0.301 (inactive),-0.0582 (inactive),-2.03,-0.325
CCCCCC1=C2CNC(C)(C(=O)OC)C=C2C(C)C1=O (stereo not given),-1.23,-0.0708,-1.29,-0.865,-0.467,-1.71,-1.22 (inactive),0.782,-0.362,-0.722 (inactive),-0.901,2.3 (inactive),-1.59 (inactive),-0.455 (inactive),1.06 (inactive),1.18 (inactive),-0.814 (inactive),-0.193 (inactive),-1.66,0.152
COC(=O)[C@]1(CCS(=O)(=O)c2ccccc2)N=C(c2ccc(OCCCO)cc2)O[C@@H]1c1ccccc1N=[N+]=[N-],-1.49,1.78,-2.18,-2.8,-3.33,0.811,-0.294 (inactive),-1.13,0.546,-3.46 (inactive),-1.28,0.141 (inactive),-3.19 (inactive),1.02 (inactive),0.963 (inactive),2.53 (inactive),0.548 (inactive),-0.718 (inactive),-2.26,-0.0502
C=CC[C@]1(C(=O)N2CCOCC2)COC(c2ccc(OCCCO)cc2)=N1,-0.559,0.147,-0.814,-0.405,-1.21,-0.658,-0.142 (inactive),0.846,-0.422,1.47 (inactive),1.31,-1.37 (inactive),0.574 (inactive),-0.214 (inactive),0.124 (inactive),-0.19 (inactive),0.904 (inactive),0.46 (inactive),0.0543,0.0055
COc1ccc(CCNC(=O)[C@@]2(Cc3ccccc3I)c3ccccc3C(=O)N(C3CCCCC3)[C@H]2c2ccc(CO)cc2)cc1,1,2.42,-0.449,-1.93,-2.47,2.5,0.537 (inactive),-0.184,-1.17,-0.584 (inactive),-0.0428,-0.447 (inactive),-0.0298 (inactive),-0.145 (inactive),0.462 (inactive),-2.65 (inactive),0.314 (inactive),0.197 (inactive),-0.0337,0.144
CCCC1(C(=O)OC)C=C2C(=C(C)C(=O)C2C)CN1 (stereo not given),-1.48,-1.07,-0.806,-0.44,-1.03,-1.96,-1.16 (inactive),-0.0212,-0.974,-0.727 (inactive),-1.11,1.99 (inactive),-1.23 (inactive),-1.8 (inactive),0.343 (inactive),0.338 (inactive),-0.715 (inactive),0.0101 (inactive),-1.88,0.258
[N-]=[N+]=Nc1ccccc1C[C@]1(C(=O)N2CCOCC2)COC(c2ccc(OCCCO)cc2)=N1,0.462,1.31,-0.603,-1.43,-0.314,0.943,-0.491 (inactive),-0.571,0.615,1.63 (inactive),1.27,-3.78 (inactive),0.632 (inactive),0.265 (inactive),-0.537 (inactive),-0.85 (inactive),1.08 (inactive),0.906 (inactive),1.02,0.138
CCCN1C(=O)[C@]2(Cc3ccccc31)N=C(c1ccc(OCCCO)cc1)O[C@@H]2c1ccccc1,-1.29,1.07,-1.46,-1.6,-4.4,-0.29,-0.906 (inactive),-1.17,0.278,-1.6 (inactive),-0.222,-1.72 (inactive),-1.31 (inactive),1.16 (inactive),0.0279 (inactive),1.4 (inactive),1.15 (inactive),-0.413 (inactive),-0.804,0.0605
CC1CC/C=C\[C@H]2OC34C=CCN(C(C)C)C(=O)[C@H]3N(CCO)C(=O)[C@@H]4C2C(=O)O1 (stereo not given in full),0.649,0.668,-0.255,0.824,-1.11,0.813,0.691 (inactive),0.021,1.65,-0.969 (inactive),-0.961,0.486 (inactive),0.802 (inactive),0.705 (inactive),-0.413 (inactive),0.651 (inactive),0.764 (inactive),0.341 (inactive),0.838,0.0484
CCOC(=O)C[C@H]1[C@H](OC(=O)c2ccc(C(=O)c3ccccc3)cc2)[C@@H](NC(=O)c2ccc3ccccc3n2)c2cc(OCCCO)ccc2N1C(=O)Cc1ccc(OC)cc1,0.822,0.418,0.113,0.37,0.0914,0.546,0.295 (inactive),-0.181,-0.14,0.0291 (inactive),-0.0031,1.03 (inactive),0.0487 (inactive),-0.0608 (inactive),-0.75 (inactive),0.0192 (inactive),-2.25 (inactive),-2.31 (inactive),0.131,-0.0961
COCCOC(=O)N1C(=O)[C@@]2(c3cc(C#CC4(O)CCCCCC4)ccc31)[C@H](C(=O)Nc1nc3ccccc3s1)[C@H]1C(=O)O[C@H](c3ccccc3)[C@H](c3ccccc3)N1[C@@H]2c1ccc(O)cc1,0.638,-0.457,0.74,-0.227,-2.46,-3.17,-0.421 (inactive),-0.897,-0.897,-0.436 (inactive),-0.0328,-0.873 (inactive),-0.858 (inactive),-1.03 (inactive),0.598 (inactive),1.24 (inactive),0.487 (inactive),0.613 (inactive),-0.945,-0.0274
COc1ccc([Si](C)(C)[C@@H]2[C@@H](CC(=O)N3Cc4ccccc4C[C@H]3CO)O[C@]3(C(=O)N(Cc4ccc(N5C(=O)c6cccc7cccc5c67)cc4)c4ccccc43)[C@H]2C)cc1,0.396,0.885,0.355,-2.78,-0.705,1.15,-0.0452 (inactive),-0.0572,0.893,-0.787 (inactive),-0.542,-0.551 (inactive),-0.717 (inactive),-2.41 (inactive),1 (inactive),1.15 (inactive),0.384 (inactive),0.403 (inactive),-0.221,-0.0773
COc1ccc([Si](C)(C)[C@H]2[C@H](CC(=O)N3CCC[C@H]3CO)O[C@@]3(C(=O)N(Cc4ccc(N5CCOC5=O)cc4)c4ccccc43)[C@@H]2C)cc1,-0.585,0.722,-0.557,-2.27,-3.98,2.41,0.388 (inactive),-1.06,-0.325,0.0083 (inactive),-0.0717,0.686 (inactive),-0.255 (inactive),-2.97 (inactive),0.189 (inactive),1.35 (inactive),0.0286 (inactive),-0.16 (inactive),-0.404,-0.0356
CN(C)C(=O)[C@]1(Cc2ccccc2CN=[N+]=[N-])N=C(c2ccc(OCCCO)cc2)O[C@@H]1c1ccccc1,-2.01,0.894,-1.65,-3.16,-4.37,-0.117,-0.58 (inactive),-1.33,-1.37,0.721 (inactive),0.747,-0.948 (inactive),-0.535 (inactive),-0.366 (inactive),-0.137 (inactive),0.787 (inactive),0.294 (inactive),-0.296 (inactive),-1.16,-0.127
CCOC(=O)C[C@H]1[C@H](OC(=O)c2ccccc2-c2ccccc2)[C@@H](NC(=O)c2ccc3ccccc3c2)c2cc(OCCCO)ccc2N1C(=O)c1ccccc1,0.065,0.257,-0.336,-0.306,-0.604,0.579,0.633 (inactive),-0.25,0.171,-0.385 (inactive),-0.655,0.264 (inactive),0.0324 (inactive),0.198 (inactive),-0.341 (inactive),0.874 (inactive),0.547 (inactive),0.203 (inactive),0.225,-0.0988
CC(C)=C1C(=O)C(c2ccccc2)=C2CN3C(=O)N(CCc4ccccc4)C(=O)[C@]3(Cc3ccc(C(F)(F)F)cc3)[C@H]21,0.549,0.66,-0.232,-1.14,-1.16,-1.5,-0.876 (inactive),-0.699,-0.746,-0.327 (inactive),-1.09,0.908 (inactive),-1.32 (inactive),-0.29 (inactive),0.799 (inactive),0.12 (inactive),-0.943 (inactive),-0.633 (inactive),-1.19,-0.213
COCCOC(=O)N1C(=O)[C@@]2(c3cc(C#CC4=CCCCC4)ccc31)[C@H](c1ccccc1OCCO)N1[C@H](c3ccccc3)[C@H](c3ccccc3)OC(=O)[C@H]1[C@@H]2C(=O)NC[C@H](O)c1ccccc1,-1.86,1.44,-0.529,-3.08,-3.9,0.315,2.5 (inactive),-0.817,-1.07,-1.59 (inactive),-1.14,0.861 (inactive),-2.19 (inactive),-0.158 (inactive),1.92 (inactive),2.08 (inactive),-0.609 (inactive),-0.255 (inactive),-3.52,-0.0476
